Screen size: about 5,500 compounds; about 2,000 (36%) were called active. Not shown: some 18% with an inconclusive outcome. Cut-off read from the data, not from the text of the source: active = normalized growth mostly below about 0.91 (no sharp cut-off); inconclusive = no clear call, values can overlap the other calls; inactive = mostly above about 0.92. This is one part of the list.
Test: chemical genetic growth profiling, strain panel (AID 1159580);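 note: tested at 20 µM; growth read once vehicle control cultures reached saturation at 30 °C; 1 = growth at the plate median or of vehicle wells; lower values mean less growth of the strain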
Conditions: growth OD

Measured: normalized growth

COc1ccc2ccc(=O)oc2c1CC=C(C)C
inactive: S. cerevisiae deletion strains, locus YJL187C, strain SWE1, hits give low values 0.937 | S. cerevisiae deletion strains, locus YKL160W, strain elf1, hits give low values 0.912 | S. cerevisiae deletion strains, locus YLL041C, strain sdh2, hits give low values 0.945 | S. cerevisiae deletion strains, locus YLR342W, strain FKS1, hits give low values 0.923 | S. cerevisiae deletion strains, locus YLR384C, strain iki3, hits give low values 0.957 | S. cerevisiae deletion strains, locus YML016C, strain PPZ1, hits give low values 0.926 | S. cerevisiae deletion strains, locus YMR231W, strain pep5, hits give low values 0.935 | S. cerevisiae deletion strains, locus YMR307W, strain GAS1, hits give low values 0.706 | S. cerevisiae deletion strains, locus YNL209W, strain ssb2, hits give low values 0.958 | S. cerevisiae deletion strains, locus YNL248C, strain rpa49, hits give low values 0.971 | S. cerevisiae deletion strains, locus YNL250W, strain rad50, hits give low values 0.918 | S. cerevisiae deletion strains, locus YOL012C, strain htz1 0.768 | S. cerevisiae deletion strains, locus YOR061W, strain CKA2, hits give low values 0.929 | S. cerevisiae deletion strains, locus YOR080W, strain dia2, hits give low values 0.93 | S. cerevisiae deletion strains, locus YOR083W, strain WHI5, hits give low values 0.895 | S. cerevisiae deletion strains, locus YOR106W, strain vam3, hits give low values 0.917 | S. cerevisiae deletion strains, locus YPL051W, strain arl3, hits give low values 0.931 | S. cerevisiae deletion strains, locus YPL106C, strain sse1, hits give low values 0.917 | S. cerevisiae deletion strains, locus YPL240C, strain hsp82, hits give low values 0.96 | S. cerevisiae deletion strains, locus YPR141C, strain kar3, hits give low values 0.937
active: S. cerevisiae deletion strains, locus YJR043C, strain POL32, hits give low values 0.538 | S. cerevisiae deletion strains, locus YKL009W, strain mrt4, hits give low values 0.873 | S. cerevisiae deletion strains, locus YKL068W, hits give low values 0.898 | S. cerevisiae deletion strains, locus YKL085W, strain MDH1 (second series), hits give low values 0.916 | S. cerevisiae deletion strains, locus YKL085W, strain MDH1, hits give low values 0.916 | S. cerevisiae deletion strains, locus YKR001C, strain vps1, hits give low values 0.589 | S. cerevisiae deletion strains, locus YKR026C, strain gcn3, hits give low values 0.906 | S. cerevisiae deletion strains, locus YKR091W, strain srl3, hits give low values 0.926 | S. cerevisiae deletion strains, locus YLL001W, strain dnm1, hits give low values 0.87 | S. cerevisiae deletion strains, locus YLL026W, hits give low values 0.857 | S. cerevisiae deletion strains, locus YLR027C, strain aat2, hits give low values 0.845 | S. cerevisiae deletion strains, locus YLR039C, strain RIC1, hits give low values 0.438 | S. cerevisiae deletion strains, locus YLR058C, strain SHM2, hits give low values 0.794 | S. cerevisiae deletion strains, locus YLR102C, strain apc9, hits give low values 0.891 | S. cerevisiae deletion strains, locus YLR221C, strain rsa3, hits give low values 0.871 | S. cerevisiae deletion strains, locus YLR258W, strain gsy2, hits give low values 0.848 | S. cerevisiae deletion strains, locus YLR262C, strain YPT6 (second series), hits give low values 0.642 | S. cerevisiae deletion strains, locus YLR262C, strain YPT6, hits give low values 0.476 | S. cerevisiae deletion strains, locus YLR268W, strain sec22, hits give low values 0.723 | S. cerevisiae deletion strains, locus YLR320W, strain mms22, hits give low values 0.607 | S. cerevisiae deletion strains, locus YLR330W, strain CHS5, hits give low values 0.658 | S. cerevisiae deletion strains, locus YLR342W, strain FKS1 (second series), hits give low values 0.705 | S. cerevisiae deletion strains, locus YLR357W, strain rsc2, hits give low values 0.761 | S. cerevisiae deletion strains, locus YLR370C, strain arc18, hits give low values 0.899 | S. cerevisiae deletion strains, locus YLR371W, strain rom2, hits give low values 0.889 | S. cerevisiae deletion strains, locus YLR418C, strain cdc73, hits give low values 0.492 | S. cerevisiae deletion strains, locus YML032C, strain rad52, hits give low values 0.779 | S. cerevisiae deletion strains, locus YML120C, strain ndi1, hits give low values 0.822 | S. cerevisiae deletion strains, locus YML124C, strain tub3, hits give low values 0.859 | S. cerevisiae deletion strains, locus YMR058W, strain fet3, hits give low values 0.89 | S. cerevisiae deletion strains, locus YMR078C, strain ctf18, hits give low values 0.891 | S. cerevisiae deletion strains, locus YMR125W, strain sto1, hits give low values 0.81 | S. cerevisiae deletion strains, locus YMR129W, hits give low values 0.904 | S. cerevisiae deletion strains, locus YMR205C, strain PFK2, hits give low values 0.659 | S. cerevisiae deletion strains, locus YMR223W, strain ubp8, hits give low values 0.797 | S. cerevisiae deletion strains, locus YMR263W, strain SAP30, hits give low values 0.826 | S. cerevisiae deletion strains, locus YNL067W, strain RPL9B, hits give low values 0.762 | S. cerevisiae deletion strains, locus YNL071W, strain lat1, hits give low values 0.672 | S. cerevisiae deletion strains, locus YNL153C, strain GIM3, hits give low values 0.713 | S. cerevisiae deletion strains, locus YNL233W, strain BNI4, hits give low values 0.567 | S. cerevisiae deletion strains, locus YNL271C, strain bni1, hits give low values 0.907 | S. cerevisiae deletion strains, locus YNL298W, strain CLA4, hits give low values 0.829 | S. cerevisiae deletion strains, locus YNL307C, strain MCK1, hits give low values 0.381 | S. cerevisiae deletion strains, locus YNL322C, strain KRE1 (second series), hits give low values 0.807 | S. cerevisiae deletion strains, locus YNL322C, strain KRE1, hits give low values 0.804 | S. cerevisiae deletion strains, locus YNR049C, strain mso1, hits give low values 0.914 | S. cerevisiae deletion strains, locus YNR052C, strain pop2, hits give low values 0.909 | S. cerevisiae deletion strains, locus YOL147C, strain pex11, hits give low values 0.726 | S. cerevisiae deletion strains, locus YOR001W, strain rrp6, hits give low values 0.889 | S. cerevisiae deletion strains, locus YOR069W, strain VPS5, hits give low values 0.89 | S. cerevisiae deletion strains, locus YOR070C, strain gyp1, hits give low values 0.917 | S. cerevisiae deletion strains, locus YOR136W, strain idh2, hits give low values 0.911 | S. cerevisiae deletion strains, locus YOR144C, strain elg1, hits give low values 0.855 | S. cerevisiae deletion strains, locus YOR184W, strain ser1, hits give low values 0.481 | S. cerevisiae deletion strains, locus YOR265W, strain rbl2, hits give low values 0.921 | S. cerevisiae deletion strains, locus YOR270C, strain vph1, hits give low values 0.532 | S. cerevisiae deletion strains, locus YOR290C, strain snf2, hits give low values 0.712 | S. cerevisiae deletion strains, locus YOR316C, strain cot1, hits give low values 0.864 | S. cerevisiae deletion strains, locus YPL078C, strain atp4, hits give low values 0.845 | S. cerevisiae deletion strains, locus YPR119W, strain clb2, hits give low values 0.888 | S. cerevisiae deletion strains, locus YPR163C, strain tif3, hits give low values 0.796 | S. cerevisiae deletion strains, locus YPR167C, strain met16, hits give low values 0.799 | S. cerevisiae deletion strains, strain wtn01, hits give low values 0.843 | S. cerevisiae strains, strain wild type, hits give low values 0.798

— PubChem BioAssay AID1159580 (chemical genetic matrix, 2015)
